From PubChem BioAssay (Tox21)
Values joined by “and” are separate entries in the source; they are usually repeats but may differ in a detail not shown here. Identical values can stand only once. Inconclusive results are not listed. Where a structure was tested more than once in an assay, its records may differ in their call. Active and inactive are the calls of the source. Unless noted, calls follow the shape of the dose curve; as a rule, active = well fitted curve in the direction sought with a large enough effect in the repeat runs; inconclusive = weak or mixed curves; inactive = no such curve, though single readings can be large; an effect the other way counts as inactive or inconclusive.

Legend:
[1] = qHTS assay to identify small molecule agonists of the androgen receptor (AR) signaling pathway in the presence of an antagonist - cell viability counter screen (AID 1259379); also: nearly all actives have a fitted effect of over 25% in size; also: potency is read from the fitted curve at half-maximal effect
How it was run: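 MDA-kb2 human breast carcinoma cells (stable MMTV-luciferase, AR/GR responsive) were seeded 3,000 cells/well, pre-incubated 5 hr at 37C without CO2, then given 3.0uM nilutamide and compounds at 15 concentrations for 16 hr. Viability was read by CellTiter-Fluor fluorescence.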

[2] = qHTS assay to identify small molecule agonists of the estrogen receptor beta (ER-beta) signaling pathway - cell viability counter screen (AID 1259380); also: nearly all actives have a fitted effect of over 30% in size; also: potency is read from the fitted curve at half-maximal effect
How it was run: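 ER-beta-UAS-bla HEK293T cells in medium with 2% charcoal-stripped FBS were preincubated 6 hr at 37C, dosed with compound in DMSO for 16 hr, then after the bla read, CellTiter-Glo was added for 30 min at room temperature; luminescence recorded.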

[3] = qHTS assay to identify small molecule antagonists of the estrogen receptor beta (ER-beta) signaling pathway - cell viability counter screen (AID 1259382); also: nearly all actives have a fitted effect of over 55% in size; also: potency is read from the fitted curve at half-maximal effect
How it was run: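 ER-beta-UAS-bla HEK293T cells (2,000/well, 2% charcoal-stripped FBS) were pre-incubated 6 hr at 37C, then given compound plus 1nM final 17-beta-estradiol for 16 hr. Viability was read in the same wells by CellTiter-Glo luminescence after 30 min at room temperature.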

[4] = qHTS assay to identify small molecule agonists or antagonists of the thyroid stimulating hormone receptor (TSHR) signaling pathway - wild type cell line counter screen (AID 1259384; calls by dose curve)
How it was run: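 Wild-type HEK293 cells were plated 18 h at 37 C/5% CO2, pin-dosed with compound plus Ro20-1724 medium, held 30 min at room temperature, then given cAMP-d2 and anti-cAMP-cryptate; fluorescence was read after 1 h. Fifteen concentrations, triplicate.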

[5] = target: Thyrotropin receptor (Homo sapiens) (UniProt P16473); assay: qHTS assay to identify small molecule antagonists of the thyroid stimulating hormone receptor (TSHR) signaling pathway (AID 1259385; calls by dose curve; also: nearly all actives have a fitted effect of over 20% in size; also: potency is read from the fitted curve at half-maximal effect)
Sequence of Thyrotropin receptor (Homo sapiens) (P16473 whole entry, looked up): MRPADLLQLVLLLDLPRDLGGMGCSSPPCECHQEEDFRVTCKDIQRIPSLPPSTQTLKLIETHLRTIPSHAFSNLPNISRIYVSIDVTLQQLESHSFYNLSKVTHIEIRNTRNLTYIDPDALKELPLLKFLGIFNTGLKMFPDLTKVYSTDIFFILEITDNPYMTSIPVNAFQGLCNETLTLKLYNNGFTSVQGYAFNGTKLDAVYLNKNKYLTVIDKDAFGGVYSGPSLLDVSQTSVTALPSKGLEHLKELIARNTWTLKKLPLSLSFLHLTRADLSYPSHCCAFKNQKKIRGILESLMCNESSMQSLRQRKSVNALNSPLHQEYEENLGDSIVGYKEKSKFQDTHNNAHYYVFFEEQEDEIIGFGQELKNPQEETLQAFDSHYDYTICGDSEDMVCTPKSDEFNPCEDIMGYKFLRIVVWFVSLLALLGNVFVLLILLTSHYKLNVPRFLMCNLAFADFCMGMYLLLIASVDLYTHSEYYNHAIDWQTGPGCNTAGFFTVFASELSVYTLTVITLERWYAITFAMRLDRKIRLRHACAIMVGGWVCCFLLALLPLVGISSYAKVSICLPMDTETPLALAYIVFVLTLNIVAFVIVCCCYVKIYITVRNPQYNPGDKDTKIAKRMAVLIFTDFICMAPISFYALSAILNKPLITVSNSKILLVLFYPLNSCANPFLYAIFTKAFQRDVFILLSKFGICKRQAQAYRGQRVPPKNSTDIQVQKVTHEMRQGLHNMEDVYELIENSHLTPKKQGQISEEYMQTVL
How it was run: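 TSHR-HEK293 cells were plated and held 18 h at 37C/5% CO2, then given compound plus Ro20-1724 and stimulated with TSH at 1.5 ng/mL final. After 30 min at room temperature, cAMP was detected with cAMP-d2/anti-cAMP-cryptate (1 h) by fluorescence.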

[6] = qHTS assay to identify small molecule agonists of the estrogen receptor alpha (ER-alpha) signaling pathway in the presence of an antagonist - cell viability counter screen (AID 1259386);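 also: cells exposed to compounds for 22 h at 37 °C before the viability read; nearly all actives have a fitted effect of over 30% in size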; also: potency is read from the fitted curve at half-maximal effect
How it was run: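 VM7Luc4E2 cells (endogenous full-length ER-alpha, 4×ERE-luciferase) were held 5 days in phenol red-free medium with 10% charcoal-stripped FBS, plated, then given 10.0nM ICI-182,780 and compounds at 15 concentrations for 22hr at 37C; viability read by CellTiter-Fluor fluorescence.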

[7] = target: Progesterone receptor (Homo sapiens) (UniProt P06401); assay: qHTS assay to identify small molecule agonists of the progesterone receptor (PR) signaling pathway (AID 1346784; calls by dose curve; also: nearly all actives have a fitted effect of over 30% in size)
Sequence of Progesterone receptor (Homo sapiens) (P06401 whole entry, looked up): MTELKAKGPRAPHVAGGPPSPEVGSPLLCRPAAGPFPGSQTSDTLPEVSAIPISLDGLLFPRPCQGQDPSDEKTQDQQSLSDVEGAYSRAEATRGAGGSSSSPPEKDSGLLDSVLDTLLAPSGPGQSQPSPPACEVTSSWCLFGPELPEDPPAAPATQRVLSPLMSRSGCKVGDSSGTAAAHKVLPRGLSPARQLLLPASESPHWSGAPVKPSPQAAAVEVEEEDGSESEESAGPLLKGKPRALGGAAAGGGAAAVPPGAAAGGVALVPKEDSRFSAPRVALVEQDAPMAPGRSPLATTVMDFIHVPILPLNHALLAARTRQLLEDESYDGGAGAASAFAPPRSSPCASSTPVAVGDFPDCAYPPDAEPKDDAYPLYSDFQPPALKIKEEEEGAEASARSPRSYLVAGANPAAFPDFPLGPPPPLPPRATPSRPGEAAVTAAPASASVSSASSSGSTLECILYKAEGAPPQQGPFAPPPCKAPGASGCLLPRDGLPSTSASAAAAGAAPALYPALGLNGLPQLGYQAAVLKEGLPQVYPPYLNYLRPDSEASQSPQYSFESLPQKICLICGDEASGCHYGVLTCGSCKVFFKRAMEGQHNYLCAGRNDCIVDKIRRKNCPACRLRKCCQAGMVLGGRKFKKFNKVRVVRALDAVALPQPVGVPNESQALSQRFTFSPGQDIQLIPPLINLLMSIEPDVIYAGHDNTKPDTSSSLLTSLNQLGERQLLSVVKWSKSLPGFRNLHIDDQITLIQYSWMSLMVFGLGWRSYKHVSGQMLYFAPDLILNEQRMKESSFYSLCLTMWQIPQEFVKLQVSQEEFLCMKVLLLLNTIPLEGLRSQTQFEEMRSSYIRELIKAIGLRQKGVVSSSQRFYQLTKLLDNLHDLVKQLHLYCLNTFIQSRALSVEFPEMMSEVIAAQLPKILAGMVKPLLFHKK
How it was run: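 PR-UAS-bla HEK 293T cells carrying a UAS-driven beta-lactamase reporter were seeded in medium with 2% charcoal-stripped FBS, preincubated 6 hr at 37C, then exposed to compounds in DMSO for 16 hr; agonism was read by LiveBLAzer B/G FRET fluorescence.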

[8] = target: Progesterone receptor (Homo sapiens) (UniProt P06401); assay: qHTS assay to identify small molecule antagonists of the progesterone receptor (PR) signaling pathway (AID 1346795; active = well fitted inhibition curve with a large enough effect in the signal ratio in the repeat runs, not every such curve was filed as active; the % refers to the signal ratio; also: potency is read from the fitted curve at half-maximal effect)
How it was run: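 PR-UAS-bla HEK293T cells carrying a UAS-driven beta-lactamase reporter were plated in medium with 2% charcoal-stripped FBS and rested 6 hr at 37C. Compounds were added with 1 nM R5020 (final) for 16 hr, then FRET substrate loaded 2 hr at room temperature.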

[9] = qHTS assay to identify small molecule antagonists of the progesterone receptor (PR) signaling pathway - cell viability counter screen (AID 1346798); also: nearly all actives have a fitted effect of over 50% in size; also: potency is read from the fitted curve at half-maximal effect
How it was run: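 PR-UAS-bla HEK293T cells in medium with 2% charcoal-stripped FBS were treated with compounds plus R5020 for 16 hr at 37C. Cell viability was then read by CellTiter-Glo luminescence after 30 min at room temperature in the same wells.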

[10] = qHTS assay to identify small molecule agonists of the progesterone receptor (PR) signaling pathway - cell viability counter screen (AID 1346799; calls by dose curve; also: nearly all actives have a fitted effect of over 45% in size; also: potency is read from the fitted curve at half-maximal effect)
How it was run: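 PR-UAS-bla HEK293T cells, 3,000 per well in medium with 2% charcoal-stripped FBS, were preincubated 6 hr at 37C, then exposed to compounds for 16 hr; viability was read as CellTiter-Glo luminescence after 30 min at room temperature.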

[11] = qHTS assay to identify small molecule antagonists of the TGF-beta/Smad signaling pathway - cell viability counter screen (AID 1346824); also: nearly all actives have a fitted effect of over 50% in size
How it was run: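 SBE-bla HEK 293T cells were plated overnight at 37 C, then given compounds in DMSO plus TGF-beta1 (added as 0.25 ng/mL solution) for 5 hr. After the bla read, CellTiter-Glo was added to the same wells and luminescence read after 30 min at room temperature.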

[12] = qHTS assay to identify small molecule agonists of the TGF-beta/Smad signaling pathway - cell viability counter screen (AID 1346829); also: nearly all actives have a fitted effect of over 45% in size; also: potency is read from the fitted curve at half-maximal effect
How it was run: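 CellTiter-Glo luminescence readout; SBE-bla HEK 293T cells, overnight plating, compound 5 hr at 37 C/5% CO2, then bla substrate 2 hr RT, then CellTiter-Glo 30 min RT.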

[13] = qHTS assay to identify small molecule agonists of the TGF-beta/Smad signaling pathway (AID 1346859; active = well fitted activation curve with a large enough effect in the signal ratio in the repeat runs, not every such curve was filed as active; the % refers to the signal ratio; also: series mostly up to about 77 µM)
How it was run: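 HEK 293T cells stably carrying a beta-lactamase reporter driven by the Smad binding element were seeded overnight, exposed to DMSO-dissolved compounds for 5 hr at 37 C, 5% CO2, then loaded with FRET substrate for 2 hr at room temperature.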

[14] = target: Thyrotropin-releasing hormone receptor (Homo sapiens) (UniProt P34981); assay: qHTS assay to identify small molecule antagonists of the thyrotropin-releasing hormone receptor (TRHR) signaling pathway (AID 1346877; active = well fitted inhibition curve with a large enough effect in the repeat runs, not every such curve was filed as active; also: series mostly up to about 51 µM)
Sequence of Thyrotropin-releasing hormone receptor (Homo sapiens) (P34981 whole entry, looked up): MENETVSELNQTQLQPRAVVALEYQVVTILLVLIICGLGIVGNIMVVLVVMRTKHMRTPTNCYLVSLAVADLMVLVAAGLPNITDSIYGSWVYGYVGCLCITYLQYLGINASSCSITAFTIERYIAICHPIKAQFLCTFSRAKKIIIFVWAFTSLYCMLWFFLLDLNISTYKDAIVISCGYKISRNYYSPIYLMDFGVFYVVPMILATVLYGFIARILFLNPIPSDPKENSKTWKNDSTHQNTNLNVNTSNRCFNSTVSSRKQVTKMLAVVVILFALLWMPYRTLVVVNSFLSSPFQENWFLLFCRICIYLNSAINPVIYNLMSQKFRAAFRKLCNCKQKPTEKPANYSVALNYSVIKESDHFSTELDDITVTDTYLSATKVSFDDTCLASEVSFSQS
How it was run: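 TRHR-expressing HEK293 cells were seeded, cultured 18 h at 37 °C, then loaded with calcium dye for 2 h. Compounds were pre-incubated 5 min at room temperature before 1 nM TRH (final) was added, and kinetic fluorescence was recorded for 3 min.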

[15] = Human pregnane X receptor (PXR) small molecule agonists, qHTS cell viability counter screen (AID 1346977); also: nearly all actives have a fitted effect of over 50% in size; also: potency is read from the fitted curve at half-maximal effect
How it was run: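 PXR-Luc HepG2 cells in medium with 5% charcoal-stripped FBS were pre-incubated 5hr, then exposed to compounds for 24hr at 37C. Viability was read in the same wells by CellTiter-Fluor fluorescence, reagent added after 23hr with a 1hr incubation.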

[16] = Caspase-3/7 induction in HepG2 cells by small molecules, qHTS assay (AID 1346978); also: nearly all actives have a fitted effect of over 15% in size; also: potency is read from the fitted curve at half-maximal effect
How it was run: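 Wild-type HepG2 cells (2,000/well) were settled 5 h at 37 C, 5% CO2, then exposed to compounds in DMSO for 17 h. Caspase-3/7 activity was read by luminescence 30 min after adding Caspase-Glo 3/7 reagent at room temperature.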

[17] = target: Estrogen receptor (Homo sapiens) (UniProt P03372); assay: qHTS assay to identify small molecule agonists of the estrogen receptor alpha (ER-alpha) signaling pathway in the presence of an antagonist (AID 1259383; calls by dose curve; also: top concentration of the series differs between compounds; nearly all actives have a fitted effect of over 15% in size)
Sequence of Estrogen receptor (Homo sapiens) (P03372 whole entry, looked up): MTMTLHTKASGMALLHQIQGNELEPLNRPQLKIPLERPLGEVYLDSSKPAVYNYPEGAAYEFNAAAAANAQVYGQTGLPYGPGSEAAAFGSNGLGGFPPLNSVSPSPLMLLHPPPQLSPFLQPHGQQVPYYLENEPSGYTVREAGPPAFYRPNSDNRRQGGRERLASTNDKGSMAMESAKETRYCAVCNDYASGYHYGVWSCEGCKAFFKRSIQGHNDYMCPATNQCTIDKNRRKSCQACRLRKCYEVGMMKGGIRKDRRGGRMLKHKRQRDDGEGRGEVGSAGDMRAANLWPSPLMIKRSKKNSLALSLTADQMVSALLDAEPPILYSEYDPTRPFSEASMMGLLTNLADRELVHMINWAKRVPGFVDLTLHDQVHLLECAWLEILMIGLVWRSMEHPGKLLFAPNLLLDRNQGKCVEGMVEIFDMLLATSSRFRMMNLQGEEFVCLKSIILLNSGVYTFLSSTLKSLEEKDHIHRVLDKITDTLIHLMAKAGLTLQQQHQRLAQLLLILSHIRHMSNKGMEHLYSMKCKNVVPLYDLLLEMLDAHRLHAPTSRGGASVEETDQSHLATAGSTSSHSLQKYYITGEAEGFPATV
How it was run: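 VM7Luc4E2 cells (endogenous full-length ER-alpha, 4×ERE-luciferase) were precultured 5 days in phenol red-free medium with 10% charcoal-stripped FBS, given 10.0nM ICI-182,780 (final), then treated with compounds at 15 concentrations for 22hr at 37C; luminescence read with ONE-Glo.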

[18] = target: Thyrotropin-releasing hormone receptor (Homo sapiens) (UniProt P34981); assay: qHTS assay to identify small molecule agonists of the thyrotropin-releasing hormone receptor (TRHR) signaling pathway (AID 1346891; calls by dose curve; also: series mostly up to about 58 µM)
How it was run: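 TRHR-expressing HEK293 cells were plated 18 h at 37 °C/5% CO2, loaded with calcium dye 2 h at 37 °C, then given compound in DMSO; fluorescence was read kinetically for 3 min at 1 s intervals.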

Measured: Potency

NCCCC(O)(P(=O)(O)O)P(=O)(O)O
not listed: [17] | [18]
inactive: all other assays above

CCCCCCCCCCCCOC(=O)c1cc(O)c(O)c(O)c1
61.4 µM (active) and inactive: [12]
inactive: [17] | [4] | [13]
68.3 µM (active) and inactive: [5]
active: [1] 68.3 µM and 61.1 µM | [2] 34.2 µM and 68.6 µM | [3] 68.3 µM and 68.6 µM | [6] 60.9 µM | [9] 54.2 µM | [10] 60.9 µM | [15] 60.9 µM and 61.1 µM | [16] 60.9 µM and 68.6 µM

C=CC(C)C#N (stereo unspecified)
not listed: [4] | [5] | [8] | [10] | [14] | [17] | [18]
inactive: all other assays above

CNC(=S)NN
active: [2] 17.2 µM | [8] 8.63 µM | [9] 13.7 µM | [15] 12.2 µM | [16] 61.1 µM
not listed: [3] | [7] | [10] | [14] | [18]
inactive: all other assays above

CCCCCCCCCCCCN(CCO)CCO
inactive: [17] | [4] | [5] | [11] | [13] | [14]
active: [1] 60.9 µM | [2] 60.9 µM | [3] 60.9 µM | [8] 60.9 µM | [15] 48.4 µM | [16] 30.5 µM

O=C1C=CC(=O)N1c1ccccc1
inactive: [17] | [13] | [18] | [16]
active: [1] 61.1 µM | [2] 27.3 µM | [3] 48.6 µM | [6] 68.6 µM | [9] 68.6 µM | [10] 61.1 µM | [15] 48.6 µM

Cc1cc2c(C(C)C)c(O)c(O)c(C=O)c2c(O)c1-c1c(C)cc2c(C(C)C)c(O)c(O)c(C=O)c2c1O
inactive: [17] | [4] | [5] | [13] | [14] | [18]
active: [1] 29.8 µM | [2] 13.3 µM | [3] 23.7 µM | [8] 13.3 µM | [15] 18.8 µM

Nc1ncnc2c1ncn2[C@@H]1O[C@H](COP(=O)(O)O)[C@@H](O)[C@H]1O
active: [2] 26.6 µM
not listed: [9] | [17]
inactive: all other assays above

c1cc(OCC2CO2)cc(OCC2CO2)c1 (stereo unspecified)
active: [10] 60.6 µM | [15] 60.6 µM
not listed: [6] | [7] | [8] | [9] | [13] | [16]
inactive: all other assays above

Cc1cc(C)c(C=O)c(C)c1
not listed: [17]
inactive: all other assays above

COc1cccc(CCc2ccccc2OCC(CN(C)C)OC(=O)CCC(=O)O)c1 (stereo unspecified)
active: [2] 23.7 µM | [3] 21.1 µM | [9] 13.3 µM | [10] 2.98 µM | [15] 26.6 µM
not listed: [6] | [8]
inactive: all other assays above

CN1[C@@H]2CC[C@@H]1CC(OC(=O)C(CO)c1ccccc1)C2 (stereo partly specified)
not listed: [4] | [5] | [10] | [14] | [17] | [18]
inactive: all other assays above

CNCC[C@H](Oc1cccc2ccccc12)c1cccs1
active: [1] 29.8 µM | [2] 16.8 µM | [3] 13.3 µM | [9] 23.7 µM | [10] 21.1 µM | [15] 29.8 µM
not listed: [6] | [8] | [16] | [17]
inactive: all other assays above

O=C(O)CCn1c2c(c3ccccc31)C[C@H](NS(=O)(=O)c1ccc(F)cc1)CC2
inactive: [1] | [2] | [3] | [6] | [9] | [10] | [12] | [15] | [16]

S=P(N1CC1)(N1CC1)N1CC1
not listed: [5] | [8] | [9] | [10] | [11]
inactive: all other assays above
